In PubChem BioAssay (NCI):
This is part of a sample that, as a whole, favours compounds with a hit. Of some 83,000 tested, about 20% had one in any assay.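 Cell lines were cultured in 96-well plates, exposed to a single compound concentration, and assessed for percent growth 48 hours later.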 The source made the active and inactive calls. How the source made its calls: active means growth percent below 10; inactive means the rest.

Columns and labels:
Assay in all cases: NCI-60 one-dose screen, 48 h (100 = growth as untreated, 0 = no growth, -100 = all killed)
Conditions in all cases: 10 µM unless noted
[1] = system: K-562 leukemia
[2] = system: MALME-3M melanoma
[3] = system: MDA-MB-231 breast
[4] = system: RXF 393 renal
[5] = system: SF-268 CNS
[6] = system: SF-295 CNS
[7] = system: SF-539 CNS
[8] = system: UACC-257 melanoma
[9] = system: M14 melanoma
[10] = system: HCT-15 colon
[11] = system: HT29 colon
[12] = system: SNB-75 CNS
[13] = system: SNB-19 CNS
[14] = system: U251 CNS
[15] = system: PC-3 prostate
[16] = system: UACC-62 melanoma
[17] = system: LOX IMVI melanoma
[18] = system: SK-MEL-28 melanoma
[19] = system: SK-MEL-2 melanoma
[20] = system: SK-MEL-5 melanoma

Measured: growth

Cc1ccc(C(=O)Nc2cccc(C(F)(F)F)c2)cc1Nc1nc(-c2cnccn2)nc2c1cnn2C
active: [1] 3.86% | [2] -15.3% | [19] -4.36%
inactive: [3] 25.3% | [4] 78% | [5] 81.8% | [6] 79% | [7] 60.6% | [8] 26.1% | [9] 15.7% | [10] 81.3% | [11] 32.9% | [12] 77.4% | [13] 86% | [14] 82.1% | [15] 90.1% | [16] 17.9% | [17] 62.3% | [18] 15.6%

CC(=O)Nc1cc(F)cc(-c2ccc3[nH]cc(-c4ccccc4)c3n2)c1
inactive: [5] 41.3% | [12] 111% | [13] 12.9% | [15] 20% | [20] 49%
active: [1] 0.935% | [2] -14.3% | [3] -3.42% | [4] -11.8% | [6] -42.9% | [7] -28.5% | [8] -29.3% | [9] -14.8% | [10] -60.8% | [11] -49.6% | [14] -2.16% | [16] -1.28% | [18] -67.5% | [19] -17.5%

O=C(CCCN1C(=O)/C(=C/c2ccccc2F)SC1=S)N1CCOCC1
inactive: [1] 59.7% | [2] 72.5% | [3] 73.4% | [4] 83.7% | [5] 95.6% | [6] 103% | [7] 92.7% | [8] 83.6% | [9] 77.6% | [10] 74.3% | [11] 99.2% | [12] 79.3% | [13] 101% | [14] 86.1% | [15] 105% | [16] 81.5% | [18] 89.7% | [19] 115%
active: [17] -63.6%

CS(=O)(=O)c1ccc(-n2cc(/C=C/C(=O)c3ccc(NC(=O)CO[N+](=O)[O-])cc3)c(-c3ccc(Cl)cc3)n2)cc1
inactive: [1] 119% | [2] 100% | [3] 79.5% | [4] 86.8% | [5] 111% | [6] 91.2% | [7] 92.7% | [8] 97.1% | [9] 91.6% | [10] 96.2% | [11] 108% | [12] 111% | [13] 84.9% | [14] 92.9% | [15] 96.2% | [16] 83.3% | [17] 96.9% | [18] 66.1%

COc1ccc(/C=N/NC(=O)c2[nH]c3ccc(Br)cc3c2-c2ccccc2)s1
inactive: [1] 10.8% | [2] 55.5% | [4] 80.9% | [5] 39.7% | [6] 15.6% | [8] 47% | [10] 12% | [12] 26.4% | [13] 30.6% | [14] 30.2% | [15] 30.9% | [16] 42.4% | [18] 63.6% | [19] 43.9%
active: [3] 3.89% | [7] 1.16% | [9] 6.17% | [11] 0.251% | [20] -24.4%

CC(=O)c1ccc(Nc2nc(SC(C)C)nc(-c3ccccc3)c2C#N)cc1
inactive: [1] 92.6% | [2] 112% | [3] 95.7% | [4] 103% | [5] 91.9% | [6] 109% | [7] 95.5% | [8] 108% | [9] 118% | [10] 101% | [11] 99.6% | [12] 92.3% | [13] 87.2% | [14] 89.5% | [15] 88.1% | [16] 82.3% | [17] 95.1% | [18] 104% | [19] 117%

CN(C)CCCNc1c2ccccc2nc2c1oc1ccc(Cl)cc12
active: [1] -1.57% | [3] -31.7% | [4] -65.8% | [10] -31.1% | [11] -34%
inactive: [2] 30.7% | [5] 40.9% | [6] 24.6% | [7] 18.3% | [8] 49.9% | [9] 27% | [12] 37.5% | [13] 43.3% | [14] 33.4% | [15] 47.2% | [20] 47.9% | [16] 52.1% | [18] 43.8% | [19] 70.8%

O=C1Nc2ccccc2Oc2ccc(S(=O)(=O)CC3CO3)cc21 (stereo unspecified)
inactive: [1] 18% | [2] 87.7% | [3] 48.4% | [4] 58.1% | [5] 80.2% | [6] 66.3% | [7] 69.7% | [8] 65% | [9] 57.5% | [10] 21.2% | [11] 58.8% | [12] 90.6% | [13] 96.9% | [14] 77.6% | [15] 62.3% | [20] 90% | [16] 67.6% | [18] 64.1% | [19] 85.5%

O=C1c2c(c3c4cc(Br)ccc4[nH]c3c3ccc4ccccc4c23)C(=O)N1CCO
inactive: [1] 71.6% | [2] 103% | [3] 75.3% | [4] 107% | [5] 105% | [6] 91.8% | [7] 90.9% | [8] 97.4% | [9] 103% | [10] 72.8% | [11] 89.9% | [12] 128% | [13] 85.6% | [14] 74.3% | [15] 83.3% | [16] 72.6% | [17] 66.4% | [18] 99.8% | [19] 110%

N#Cc1nc(-c2ccccc2)oc1S(=O)(=O)N1CCN(CCc2ccccn2)CC1
active: [1] 6.82% | [2] -66.9% | [4] -54.7% | [10] -27.2% | [11] -5.82%
inactive: [3] 38.9% | [5] 109% | [6] 99.2% | [7] 68.7% | [8] 77% | [9] 15.2% | [12] 87.2% | [13] 97.7% | [14] 88% | [15] 86% | [20] 97.6% | [16] 83.6% | [18] 43.6% | [19] 108%

Clc1ccc(Cc2nnc3sc(-c4cccnc4)nn23)cc1
inactive: [1] 87.1% | [2] 108% | [3] 93.6% | [4] 85.9% | [5] 96.4% | [6] 99.9% | [7] 92.5% | [8] 109% | [9] 106% | [11] 102% | [12] 94.4% | [13] 93.3% | [14] 99% | [15] 101% | [20] 96.4% | [16] 91.1% | [17] 96.7% | [18] 109% | [19] 113%

Clc1ccc2oc3c(NCCCn4ccnc4)c4ccccc4nc3c2c1
active: [1] 4.86% | [11] -35.2% | [17] -72.1%
inactive: [2] 57.1% | [3] 27.1% | [4] 23.9% | [5] 38.3% | [6] 30.2% | [7] 24.3% | [8] 78.3% | [9] 49.7% | [12] 42.1% | [13] 51% | [14] 11.6% | [15] 55.4% | [20] 78% | [16] 45.2% | [18] 59% | [19] 110%

CN(C)c1ccc(/C=c2\sc3nc4ccccc4n3c2=O)cc1
inactive: [1] 96.8% | [2] 101% | [3] 91.2% | [4] 117% | [5] 109% | [6] 109% | [7] 96.5% | [8] 117% | [9] 102% | [10] 107% | [11] 107% | [12] 105% | [13] 99.3% | [14] 102% | [15] 106% | [16] 96.5% | [18] 103% | [19] 118%

Cn1c(SCC(=O)c2cccs2)nc2ccccc2c1=O
inactive: [1] 78.5% | [2] 102% | [3] 88.2% | [4] 107% | [5] 92.7% | [6] 107% | [7] 94.6% | [8] 93.4% | [9] 97.8% | [10] 91.1% | [11] 106% | [12] 88.7% | [13] 102% | [14] 97.5% | [15] 90.3% | [16] 92.6% | [18] 105%

COc1ccc(C(=O)c2cc(C(=O)/C=C/c3c(Cl)cccc3Cl)c3cc(C)ccn23)cc1
inactive: [1] 94.2% | [2] 97.1% | [3] 96.9% | [4] 108% | [5] 98% | [6] 101% | [7] 94.6% | [8] 102% | [9] 99.5% | [10] 99.9% | [11] 103% | [12] 76.7% | [13] 98.8% | [14] 100% | [15] 91.3% | [16] 94% | [18] 108% | [19] 101%

N=C1CC(=O)NN1C(=O)CSc1nc2sc3c(c2c(=O)n1-c1ccc(Cl)cc1)CCCC3
inactive: [1] 94.6% | [2] 90.5% | [3] 87.7% | [4] 119% | [5] 99.7% | [6] 97.6% | [7] 97.3% | [8] 106% | [9] 99.3% | [10] 106% | [11] 126% | [12] 73.7% | [13] 92.9% | [14] 101% | [15] 95.6% | [16] 93.9% | [18] 108% | [19] 128%

C/C(=N\NC(N)=O)c1c(O)sc(=O)[nH]c1=O
inactive: [1] 105% | [2] 97.5% | [3] 102% | [4] 107% | [5] 104% | [6] 96.3% | [7] 94.6% | [8] 96.5% | [9] 98.8% | [10] 97.1% | [11] 111% | [12] 101% | [13] 93.2% | [14] 108% | [15] 97% | [16] 92.6% | [18] 99.7% | [19] 109%
